Assay results published in the supplement of paper PMC5940239.
Unmarked numbers belong to inactive results.

tested on: Madurella mycetomatis MM55; assay: percent growth relative to solvent control; higher = less inhibition, active = 20 or less; conditions: 100 µM; 7 days

Row | SMILES | percent growth
1 | CCC(NC(=O)c1ccccc1NC(=O)c1ccc(C)cc1)C(=O)OC (centres undefined) | 98.3%
2 | COc1cccc(OC)c1C(=O)Nc1ccc(Cl)c(-c2nc3ccccc3s2)c1 | 78.4%
3 | COc1cccc(OCC(=O)c2ccc(Br)cc2)c1 | 81.3%
4 | Nc1ncnc2c1ncn2C[C@@H](O)[C@@H](O)C(=O)O | 134%
5 | CC(=O)N(CCN(C(=O)c1ccc(F)cc1)c1ccccc1)c1ccccc1 | 48.9%
6 | CC1CCCN(C(=O)C(C)Nc2cc(Cl)ccc2N2CCOCC2)C1 (centres undefined) | 53.8%
7 | O=C(Nc1nc(-c2ccccn2)cs1)C1CC1c1ccccc1F (centres undefined) | 46.7%
8 | Cc1cc(NC(=O)c2ccc(S(=O)(=O)N(Cc3ccccc3)C(C)C)cc2)no1 | 92.5%
9 | NCCC(O)C(=O)N[C@@H]1C[C@H](N)[C@@H](OC2O[C@H](CN)[C@@H](O)[C@H](O)[C@H]2O)[C@H](O)C1OC1O[C@H](CO)[C@@H](O)[C@H](N)[C@H]1O (some centres undefined) | 102%
10 | CCS(=O)(=O)N(Cc1ccco1)Cc1cc2ccc(C)cc2nc1O | 85%
11 | CC1=Nc2ccc(Cl)cc2C(c2ccccc2)N1CCNC(=O)CN(C)C (centres undefined) | 106%
12 | O=C(Nc1ccccc1-c1nc2c(C(=O)O)cccc2o1)c1ccccc1 | 94%
13 | Nc1ncnc2c1c(Cc1cccc3ccccc13)nn2CC1CCNCC1 | 132%
14 | Cc1ccc2oc(-c3cc(NC(=O)Cc4ccccc4)ccc3Cl)nc2c1 | 96%
15 | Nc1nccc2ccc(Oc3ccncc3)cc12 | 71.5%
16 | COc1cccc2c(C)nc(N=C(N)N)nc12 | 96.9%
17 | N#Cc1ccc(-c2ccc(OCC(N)=O)cc2)cc1 | 96.5%
18 | Cc1nn2c(O)c3c(nc2c1-c1ccc(F)cc1)CCCC3 | 113%
19 | CCc1ccccc1-n1c(C)cn2c3c(=O)n(C(C(=O)OC)C(C)C)c(=O)n(C)c3nc12 (centres undefined) | 79.9%
20 | Clc1ccc(-n2cc(COc3ccnc4ccccc34)nn2)cc1 | 63%

Row | SMILES | percent growth
21 | FC(F)(F)c1ccc(N(c2cccnc2)C2CCN(c3ccc(C(F)(F)F)cn3)CC2)cc1 | 59.5%
22 | O=C(NCc1ccoc1)N1CCN(Cc2ccc3c(c2)OCO3)CC1 | 92.5%
23 | CC(C)N=c1cc2n(-c3ccc(Cl)cc3)c3ccccc3nc-2cc1Nc1ccc(Cl)cc1 | 105%
24 | COc1ccc2nc(C)cc(OCC(=O)Nc3ccccc3OC)c2c1 | 72.5%
25 | COc1ccccc1C(C)NCC(=O)Nc1cc(C(F)(F)F)ccc1Cl (centres undefined) | 28.7%
26 | CCN(CC)S(=O)(=O)c1ccc(C(=O)Nc2cc(C)nn2-c2nc(C)c(C)c(=O)[nH]2)cc1 | 63%
27 | CNC(=O)CNc1nc(-c2ccccn2)nc2scc(-c3ccccc3)c12 | 30.8%
28 | COC(=O)c1c(NC(=O)c2c(F)c(F)c(F)c(F)c2F)sc2c1CCCCC2 | 85.5%
29 | COC(=O)c1ccc(F)cc1NS(=O)(=O)c1cccc(-c2cnn(Cc3ccccc3)c2)c1 | 118%
30 | Cc1noc(C)c1C(=O)N1CCCC(c2[nH]c3c(C)cccc3c2-c2ccncc2)C1 (centres undefined) | 51.6%
31 | CCOC(=O)c1noc(N)c1-c1ccccc1 | 87.2%
32 | O=C(N[C@H](Cc1ccccc1)C(=O)Nc1ccccc1N1CCOCC1)c1cccs1 | 36.5%
33 | O=C(Nc1ccnc(-c2cccnc2)n1)c1cc(C(F)(F)F)cc(C(F)(F)F)c1 | 169%
34 | CNc1cc(C)nc(C2CN(C(=O)c3n[nH]c4ccccc34)CCO2)c1 (centres undefined) | 103%
35 | Nc1ncnc2c1c(-c1cnc3ccccc3c1)nn2CC1CCNCC1 | 93.3%
36 | COc1ccc(C2(C(=O)Nc3ccc(Br)cc3)CCCC2)cc1 | 56.2%
37 | COc1ccc(C2CC(c3cccs3)=NN2C(=O)c2ccco2)cc1OC (centres undefined) | 100%
38 | O=C(NCc1ccco1)N1CCN(Cc2ccc(Cl)s2)CC1 | 90.6%
39 | Cc1cccc(NC(=O)c2cc(S(=O)(=O)N(C)c3ccc(F)cc3)ccc2Cl)n1 | 70%
